What all share (parameters): scale not given: direction of the effect not stated beside the values
Assay [1] concerns the target Protein translocase subunit SecA (Escherichia coli (strain K12)) (UniProt P10408). In words: Assay to Identify E. coli SecA ATPase Inhibitors. Type of assay: functional. The conditions noted are these: 30 µM.
Assay [2] concerns the target T1, Ubiquitin-activating enzyme e1, putative (Leishmania donovani (strain BPK282A1)) (UniProt E9BSI1).
T1 sequence (whole entry): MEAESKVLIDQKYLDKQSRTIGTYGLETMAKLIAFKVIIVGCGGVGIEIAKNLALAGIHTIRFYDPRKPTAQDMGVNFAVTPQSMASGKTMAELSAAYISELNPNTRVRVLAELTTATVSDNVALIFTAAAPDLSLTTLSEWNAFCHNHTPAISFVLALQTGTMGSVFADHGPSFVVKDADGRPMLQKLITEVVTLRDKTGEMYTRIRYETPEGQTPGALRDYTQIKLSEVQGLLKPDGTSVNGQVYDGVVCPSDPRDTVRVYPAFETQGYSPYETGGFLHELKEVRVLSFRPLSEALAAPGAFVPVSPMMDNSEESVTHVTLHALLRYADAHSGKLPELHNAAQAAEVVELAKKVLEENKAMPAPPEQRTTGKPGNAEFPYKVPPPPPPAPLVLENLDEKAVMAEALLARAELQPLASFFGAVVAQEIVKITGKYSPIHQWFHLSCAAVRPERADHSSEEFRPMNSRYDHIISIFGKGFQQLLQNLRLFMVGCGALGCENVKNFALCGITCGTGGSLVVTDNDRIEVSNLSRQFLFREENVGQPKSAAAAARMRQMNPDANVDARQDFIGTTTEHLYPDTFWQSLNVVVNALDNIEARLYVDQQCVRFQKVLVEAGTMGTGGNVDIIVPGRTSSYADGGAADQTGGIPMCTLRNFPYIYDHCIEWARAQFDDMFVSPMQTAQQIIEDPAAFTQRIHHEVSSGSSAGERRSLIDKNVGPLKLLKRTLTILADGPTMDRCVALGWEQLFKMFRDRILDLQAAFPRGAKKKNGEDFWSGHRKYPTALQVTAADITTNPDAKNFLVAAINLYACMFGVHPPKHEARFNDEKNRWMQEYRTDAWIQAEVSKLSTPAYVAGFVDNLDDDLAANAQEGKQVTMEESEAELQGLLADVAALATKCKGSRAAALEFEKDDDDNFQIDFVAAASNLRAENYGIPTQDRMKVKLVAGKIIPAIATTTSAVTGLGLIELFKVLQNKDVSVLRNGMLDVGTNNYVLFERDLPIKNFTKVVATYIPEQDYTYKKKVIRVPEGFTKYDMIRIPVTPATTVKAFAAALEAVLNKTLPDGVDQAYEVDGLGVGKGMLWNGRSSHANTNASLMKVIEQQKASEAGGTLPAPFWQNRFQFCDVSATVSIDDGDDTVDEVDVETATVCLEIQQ
The assay is described as follows: Leishmania donovani Ubiquitin Activating Enzyme (LdE1). It counts as functional. The conditions noted are these: 30 µM.

For assay [3], the target named is AMP-activated protein kinase, AMPK (Homo sapiens) (UniProt P54646+O43741+P54619+Q9UGJ0+Q9Y478+Q13131+Q9UGI9). The assay is described as follows: AMP-dependent Kinase enzyme assay. An in vitro enzyme assay that detects ADP turnover that is directly proportional to AMPK activity. This uses naive AMPK that is activated during the assay with MK-8722. It counts as functional. The conditions noted are these: 30 µM.

Assay [4] has as its target Sialic acid-binding Ig-like lectin 9 (Homo sapiens) (UniProt Q9Y336). The assay is described as follows: Hs-Siglec9 ALPHAscreen SOP 20170721. The conditions noted are these: 10 µM. On the technique in general: Bead proximity is the source of the signal in Alpha formats.
Another assay deals with Trypanosoma cruzi. The assay is described as follows: Trypanosoma cruzi phosphomannomutase and mannose-1-phosphate guanylyltransferase assay. Type of assay: functional. The conditions noted are these: 10 µM.
Assay [5] addresses T2, Arginase-2, mitochondrial (Homo sapiens) (UniProt P78540).
T2 sequence (whole entry): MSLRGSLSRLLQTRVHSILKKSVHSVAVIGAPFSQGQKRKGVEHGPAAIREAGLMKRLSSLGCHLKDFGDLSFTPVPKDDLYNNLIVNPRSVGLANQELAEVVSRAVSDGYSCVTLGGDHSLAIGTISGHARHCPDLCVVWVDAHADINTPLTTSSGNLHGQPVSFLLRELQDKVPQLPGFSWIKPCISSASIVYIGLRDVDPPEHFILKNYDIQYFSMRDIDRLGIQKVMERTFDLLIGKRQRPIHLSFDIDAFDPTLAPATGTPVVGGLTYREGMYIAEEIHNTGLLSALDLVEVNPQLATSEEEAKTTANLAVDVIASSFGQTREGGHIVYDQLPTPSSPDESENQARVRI
The assay is described as follows: in vitro enzyme assay to detect the production of urea directly proportional to the activity of Arginase II. Also: in the data most compounds retested in dose-response had high values. Type of assay: functional. Conditions: 33.3 µM.

Assay [6] concerns the target T3, Proteasome subunit beta (Trypanosoma cruzi) (UniProt O96673).
T3 sequence (whole entry): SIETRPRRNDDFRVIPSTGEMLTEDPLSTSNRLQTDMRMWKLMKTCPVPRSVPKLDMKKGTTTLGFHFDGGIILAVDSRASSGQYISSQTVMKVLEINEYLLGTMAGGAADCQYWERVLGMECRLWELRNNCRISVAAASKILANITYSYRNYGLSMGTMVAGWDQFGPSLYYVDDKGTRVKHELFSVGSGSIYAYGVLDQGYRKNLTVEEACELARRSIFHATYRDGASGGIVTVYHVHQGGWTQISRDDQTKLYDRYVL
In words: Trypanosoma cruzi proteasome chymotrypsin-like activity (TcProtChymo) assay. Also: in the data most compounds retested in dose-response had high values. It counts as functional. The conditions noted are these: 9.37 µM.

The species named for the next assay is Homo sapiens. In words: To identify inhibition of the IFN signalling (Jak-Stat) pathway via expression of an eGFP reporter gene under the control of an IFN-stimulated response element (ISRE) containing MxA promoter. Type of assay: functional. Conditions: 30 µM. Background: Reporter assays use an easily measured gene product as a stand-in for the process of interest.

Assay [7] concerns the target T4, Tyrosyl-tRNA synthetase, putative (Trypanosoma cruzi (strain CL Brener)) (UniProt Q4DSP6).
T4 sequence (whole entry): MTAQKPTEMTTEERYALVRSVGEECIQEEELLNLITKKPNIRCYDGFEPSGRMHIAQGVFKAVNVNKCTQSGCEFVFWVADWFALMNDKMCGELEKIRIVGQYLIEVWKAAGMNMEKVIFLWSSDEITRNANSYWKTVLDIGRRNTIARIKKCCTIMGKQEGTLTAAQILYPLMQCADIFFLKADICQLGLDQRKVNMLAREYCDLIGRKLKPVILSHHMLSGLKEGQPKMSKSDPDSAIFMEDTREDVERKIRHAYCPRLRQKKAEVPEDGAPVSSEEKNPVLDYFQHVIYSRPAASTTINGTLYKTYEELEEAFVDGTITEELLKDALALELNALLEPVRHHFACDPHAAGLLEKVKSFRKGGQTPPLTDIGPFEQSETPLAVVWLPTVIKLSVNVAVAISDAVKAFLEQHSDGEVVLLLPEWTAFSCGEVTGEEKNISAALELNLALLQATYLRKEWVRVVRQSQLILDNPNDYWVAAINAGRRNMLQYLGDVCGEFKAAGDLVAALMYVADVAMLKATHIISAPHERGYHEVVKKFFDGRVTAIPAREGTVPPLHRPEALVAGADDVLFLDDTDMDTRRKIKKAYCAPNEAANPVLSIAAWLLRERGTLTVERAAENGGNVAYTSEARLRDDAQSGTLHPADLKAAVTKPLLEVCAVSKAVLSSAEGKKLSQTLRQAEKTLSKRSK
In words: Trypanosoma cruzi tyrosyl tRNA synthetase (TcYRS) _High Tyrosine SOP. Also: in the data most compounds retested in dose-response had high values. Conditions: 30 µM. It counts as functional.

In assay [8] the target is T4, Tyrosyl-tRNA synthetase, putative (Trypanosoma cruzi (strain CL Brener)). The assay is described as follows: Trypanosoma cruzi tyrosyl tRNA synthetase (TcYRS) SOP. Type of assay: functional. Conditions: 30 µM.
Assay [9] has as its target Chromo domain-containing protein 1 (Saccharomyces cerevisiae (strain ATCC 204508 / S288c) (Baker's yeast)) (UniProt P32657). In words: ScCHD-1 Enzyme Inhibition Assay. Also: in the data most compounds retested in dose-response had high values. Type of assay: functional. Conditions: 30 µM.

We go through eight compounds from ChEMBL document CHEMBL3988442, “University of Dundee, Small-Polar-MMV Screening Library” (2021).

For some of these results: Measured potencies and affinities stand elsewhere.

Sequence of Chromo domain-containing protein 1 (Saccharomyces cerevisiae (strain ATCC 204508 / S288c) (Baker's yeast)) (P32657 whole entry, the tested form may be a part): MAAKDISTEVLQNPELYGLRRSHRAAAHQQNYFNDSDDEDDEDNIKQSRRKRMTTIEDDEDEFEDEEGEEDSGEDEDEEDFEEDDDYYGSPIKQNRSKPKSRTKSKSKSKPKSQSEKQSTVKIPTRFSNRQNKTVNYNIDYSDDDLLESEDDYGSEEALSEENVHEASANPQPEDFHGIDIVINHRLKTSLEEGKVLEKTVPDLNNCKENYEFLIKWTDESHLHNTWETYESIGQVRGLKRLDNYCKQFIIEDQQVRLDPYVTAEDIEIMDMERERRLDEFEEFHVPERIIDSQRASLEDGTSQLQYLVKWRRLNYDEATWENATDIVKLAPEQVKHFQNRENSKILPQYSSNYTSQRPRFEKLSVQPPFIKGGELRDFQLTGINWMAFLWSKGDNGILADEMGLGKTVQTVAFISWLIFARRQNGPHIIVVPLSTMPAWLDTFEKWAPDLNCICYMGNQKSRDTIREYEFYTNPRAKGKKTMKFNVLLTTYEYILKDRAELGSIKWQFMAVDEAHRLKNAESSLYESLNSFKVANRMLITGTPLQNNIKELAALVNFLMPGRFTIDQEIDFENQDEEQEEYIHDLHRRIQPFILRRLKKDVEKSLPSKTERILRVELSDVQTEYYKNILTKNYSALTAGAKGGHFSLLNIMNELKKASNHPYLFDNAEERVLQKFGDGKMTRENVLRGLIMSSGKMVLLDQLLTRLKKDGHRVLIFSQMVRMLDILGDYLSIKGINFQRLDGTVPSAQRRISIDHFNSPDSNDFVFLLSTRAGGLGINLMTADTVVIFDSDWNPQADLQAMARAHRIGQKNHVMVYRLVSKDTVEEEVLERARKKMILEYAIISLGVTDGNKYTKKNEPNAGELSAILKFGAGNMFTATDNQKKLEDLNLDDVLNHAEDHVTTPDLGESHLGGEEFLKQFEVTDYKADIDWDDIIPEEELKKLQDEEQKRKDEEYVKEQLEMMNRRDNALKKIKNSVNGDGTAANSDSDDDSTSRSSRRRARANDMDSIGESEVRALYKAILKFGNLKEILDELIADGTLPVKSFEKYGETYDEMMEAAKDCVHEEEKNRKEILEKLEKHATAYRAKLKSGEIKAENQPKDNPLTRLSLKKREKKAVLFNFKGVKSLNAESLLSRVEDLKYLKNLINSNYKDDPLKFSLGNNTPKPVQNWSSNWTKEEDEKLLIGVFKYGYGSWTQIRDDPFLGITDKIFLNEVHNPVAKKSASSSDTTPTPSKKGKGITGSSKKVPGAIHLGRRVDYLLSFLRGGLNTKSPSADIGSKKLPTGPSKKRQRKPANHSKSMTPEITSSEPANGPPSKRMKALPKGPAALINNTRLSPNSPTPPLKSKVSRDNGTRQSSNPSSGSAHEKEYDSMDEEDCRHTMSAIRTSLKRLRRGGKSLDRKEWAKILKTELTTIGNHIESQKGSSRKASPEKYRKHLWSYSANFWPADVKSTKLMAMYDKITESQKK
Sequence of Sialic acid-binding Ig-like lectin 9 (Homo sapiens) (Q9Y336 whole entry): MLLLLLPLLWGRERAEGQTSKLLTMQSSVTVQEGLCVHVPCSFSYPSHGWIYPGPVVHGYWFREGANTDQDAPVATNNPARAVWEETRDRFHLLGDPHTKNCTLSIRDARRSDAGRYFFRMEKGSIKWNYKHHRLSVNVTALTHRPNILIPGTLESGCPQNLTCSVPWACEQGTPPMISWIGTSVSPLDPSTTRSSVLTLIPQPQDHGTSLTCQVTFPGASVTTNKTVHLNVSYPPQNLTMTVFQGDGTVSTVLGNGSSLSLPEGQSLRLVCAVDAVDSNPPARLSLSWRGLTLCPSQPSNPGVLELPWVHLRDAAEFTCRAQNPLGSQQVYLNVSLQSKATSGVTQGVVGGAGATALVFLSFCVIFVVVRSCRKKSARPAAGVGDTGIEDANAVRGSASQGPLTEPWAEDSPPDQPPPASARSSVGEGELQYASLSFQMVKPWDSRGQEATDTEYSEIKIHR
Sequence of Protein translocase subunit SecA (Escherichia coli (strain K12)) (P10408 whole entry): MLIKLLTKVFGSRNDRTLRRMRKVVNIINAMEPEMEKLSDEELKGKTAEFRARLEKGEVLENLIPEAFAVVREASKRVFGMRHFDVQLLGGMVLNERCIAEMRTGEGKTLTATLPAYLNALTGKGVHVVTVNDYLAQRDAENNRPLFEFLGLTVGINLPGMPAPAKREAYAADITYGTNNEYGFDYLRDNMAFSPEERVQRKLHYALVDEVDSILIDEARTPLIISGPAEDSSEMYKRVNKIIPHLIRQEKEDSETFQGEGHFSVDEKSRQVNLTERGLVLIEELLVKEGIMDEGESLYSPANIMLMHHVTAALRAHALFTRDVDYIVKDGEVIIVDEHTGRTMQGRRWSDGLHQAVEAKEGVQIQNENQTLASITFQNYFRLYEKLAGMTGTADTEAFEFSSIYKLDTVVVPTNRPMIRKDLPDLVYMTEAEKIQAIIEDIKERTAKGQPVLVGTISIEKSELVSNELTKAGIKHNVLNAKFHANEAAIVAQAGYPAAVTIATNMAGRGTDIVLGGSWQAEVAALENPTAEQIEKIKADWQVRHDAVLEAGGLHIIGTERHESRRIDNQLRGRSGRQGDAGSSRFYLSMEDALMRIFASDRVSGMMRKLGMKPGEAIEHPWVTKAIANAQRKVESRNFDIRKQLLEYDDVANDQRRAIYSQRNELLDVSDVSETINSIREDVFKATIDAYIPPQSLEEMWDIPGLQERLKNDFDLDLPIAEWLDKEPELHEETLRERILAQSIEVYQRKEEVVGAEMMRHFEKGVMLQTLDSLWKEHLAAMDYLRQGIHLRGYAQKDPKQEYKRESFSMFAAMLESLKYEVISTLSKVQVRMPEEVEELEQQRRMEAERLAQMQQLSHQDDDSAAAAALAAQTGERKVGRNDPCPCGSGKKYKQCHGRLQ

Take `Cc1cccc(-c2nc(CN(Cc3cccs3)CC3CCCO3)no2)c1` (stereo not drawn): the Percent Effect in assay [1] is -1.96%; in assay [2] it was -51.9%; in [3], 2.38%; in assay [4] it was -0.778%; in the assay on Trypanosoma cruzi, 0.103%; in assay [5], 4.95%. The Percent Effect in [6] was 7.72%; in the assay listed under Homo sapiens, 25.8%; in assay [7], -7.29%; in assay [8], -17.7%; in assay [9] it was -15.2%.

Take `CCC(C)[C@H](NC(=O)c1cc(Br)ccc1-n1cnnn1)C(=O)OC` (stereo partly drawn): the Percent Effect in assay [1] is -3%; in assay [2] it was -1.33%; in assay [3] it was -6.14%; in [4], -6.61%; with Trypanosoma cruzi, -2.36%; in [5], -11.1%. The Percent Effect was 2.03% in [6]; -0.401% in the assay listed under Homo sapiens; -19.1% in assay [7]; -17.9% in assay [8]; 0.0287% in assay [9].

Turning to `CC(=O)Nc1nc(C(=O)N2CCCC2c2noc(C)n2)cs1` (stereo not drawn), the Percent Effect in assay [1] was -6.47%; in assay [2], -5.2%; in [3], 10.4%; in assay [4], -6.87%; in the assay on Trypanosoma cruzi, -7.12%; in assay [5], 2.13%. In addition, the Percent Effect in [6] is -2.2%; in the assay filed under Homo sapiens, 22.6%; in assay [7], -1.94%; in assay [8], -17.1%; in assay [9] it was -6.82%.

As to `CN(C)c1ncccc1CNC(=O)N1CCCC1c1ccsc1` (stereo not drawn), the Percent Effect in [1] was -9.33%; in [2], 18.2%; in assay [3] it was -4.46%; in assay [4], 4.94%; in the assay on Trypanosoma cruzi, -2.43%; in assay [5] it was 0.712%. For the same compound, the Percent Effect in [6] was 2.2%; in the assay listed under Homo sapiens, 1.32%; in assay [7], 5.83%; in [8], 14.6%; in assay [9], -6.19%.

Take `Cc1nccn1C1CCCN(C(=O)c2ccc(N3CCCC3)nn2)C1` (stereo not drawn): the Percent Effect in [1] was -4.79%; in [2], 10.5%; in [3], -5.31%; in assay [4] it was 8.97%; with Trypanosoma cruzi, 1.59%; in assay [5] it was -0.719%. The Percent Effect was -4.65% in [6]; 2.56% in the assay filed under Homo sapiens; 4.43% in assay [7]; 11.1% in assay [8]; -6.5% in assay [9].

Regarding `COc1ccc2cc(C(=O)N3CCCCC3Cn3cccn3)[nH]c2c1` (stereo not drawn), the Percent Effect in assay [1] was -8.67%; in assay [2], 0%; in assay [3], 2.23%; in assay [4], 5.53%; with Trypanosoma cruzi it was -0.562%; in assay [5], 2.13%. In addition, the Percent Effect in [6] is 1.86%; in the assay listed under Homo sapiens, 2.73%; in assay [7], 0%; in [8] it was 2.44%; in assay [9], -1.29%.

As for `Cc1ccc(S(=O)(=O)NC2CC2)cc1C`, the Percent Effect in assay [1] is 1.16%; in [2] it was -1.39%; in assay [3], -6.59%; in [4], 11.8%; with Trypanosoma cruzi it was 0.875%; in [5], 20.3%. Also, the Percent Effect in [6] is 0%; in the assay listed under Homo sapiens it was 28.3%; in assay [7], -1.05%; in assay [8] it was 0%; in [9] it was 0.926%.

Turning to `CC(C)CC(=O)N1CCCn2cnc(CN3CCCC3=O)c2C1`, the Percent Effect in assay [1] is -3.7%; in assay [2] it was 0%; in [3], -0.875%; in assay [4], -3.33%; with Trypanosoma cruzi, -3.23%; in assay [5], 1.74%. The Percent Effect was -0.429% in [6]; -1.05% in the assay listed under Homo sapiens; 2.15% in assay [7]; 6.17% in assay [8]; -0.173% in [9].
